Assay outcomes (PubChem)
HP1b binding inh: HTS for Inhibitors of HP1-beta Chromodomain Interactions with Methylated Histone Tails | AlphaScreen HP1-beta / biotin-H3K9me3 peptide binding | 390,000 compounds, 0.56% hits | AID 540317, 2011 | Chromobox protein homolog 1 (Homo sapiens), P83916 | Potency, µM (titrated, usually from 114 µM), usual class: inhibitors; further: nearly all actives have a fitted effect of over 70% in size
Target sequence (P83916 whole entry, looked up): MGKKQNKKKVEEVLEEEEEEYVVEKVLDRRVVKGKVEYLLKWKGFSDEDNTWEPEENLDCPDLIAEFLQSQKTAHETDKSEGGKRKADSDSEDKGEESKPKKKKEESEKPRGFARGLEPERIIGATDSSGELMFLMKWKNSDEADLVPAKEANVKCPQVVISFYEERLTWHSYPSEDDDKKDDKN
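HP1-beta protein (50 nM final) preincubated 30 min at room temperature with biotinylated H3(1-18)K9me3 peptide (50 nM) in PBS pH 7.4, 0.01% Tween-20, then compound added for 30 min. AlphaScreen streptavidin donor/nickel chelate acceptor beads (10 ug/mL final), 30 min dark, luminescence read.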
G9a block: qHTS Assay for Inhibitors of Histone Lysine Methyltransferase G9a. G9a H3K9 monomethylation, AlphaScreen, 2 h. Potency, µM (top dose mostly 102 µM), most hits filed as inhibitors. 350,000 compounds, 8.8% hits; further: nearly all actives have a fitted effect of over 75% in size
Target sequence (Q96KQ7 913-1193 limits assumed): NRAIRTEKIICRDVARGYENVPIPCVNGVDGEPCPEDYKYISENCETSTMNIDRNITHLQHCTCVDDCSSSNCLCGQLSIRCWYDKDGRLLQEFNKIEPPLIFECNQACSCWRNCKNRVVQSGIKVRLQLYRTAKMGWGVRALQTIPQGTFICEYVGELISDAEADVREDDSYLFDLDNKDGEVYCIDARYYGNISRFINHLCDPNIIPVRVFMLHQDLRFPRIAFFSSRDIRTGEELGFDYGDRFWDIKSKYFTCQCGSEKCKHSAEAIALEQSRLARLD
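Using a bead-based AlphaScreen, monomethylated H3K9 product from 2 h room-temperature reactions (G9a 20 nM, peptide 500 nM, SAM 20 uM) was detected with 0.5 ug/mL rabbit anti-H3K9me1 antibody.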
BAZ2B block: qHTS Assay for Inhibitors of BAZ2B. Potency, µM (titrated, usually from 114 µM), usual class: inhibitors. Bromodomain adjacent to zinc finger domain protein 2B (Homo sapiens), Q9UIF8. 360,000 compounds, 4.4% hits. AlphaScreen BAZ2B-H3K14Ac peptide displacement; further: nearly all actives have a fitted effect of over 60% in size
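Multi-concentration screen (max 110 uM) measuring displacement of acetylated histone H3 peptide from BAZ2B by AlphaScreen, using 50 nM protein, 50 nM peptide and 10 ug/mL streptavidin donor plus Ni-chelate acceptor beads.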
JMJD2A Tudor: qHTS Assay for Inhibitors of JMJD2A-Tudor Domain. Lysine-specific demethylase 4A (Homo sapiens), O75164. AlphaScreen JMJD2A-Tudor / H3K4me3 peptide binding. Potency, µM (top dose mostly 114 µM), actives largely listed as inhibitors. 390,000 compounds, 4.4% hits. AID 504339, 2011; further: nearly all actives have a fitted effect of over 50% in size
Sfp inh: qHTS Assay for Inhibitors of Bacillus subtilis Sfp phosphopantetheinyl transferase (PPTase). 310,000 compounds, 3.5% hits. Biochemical Sfp PPTase activity, qHTS. Potency, µM, actives largely listed as inhibitors. 4'-phosphopantetheinyl transferase ffp (Bacillus subtilis), Q9F4F7;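 further: the enzyme is Sfp with the accession as filed and its product quenches rhodamine fluorescence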
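Reaction rates are the 30-min fluorescence difference (ex 525, em 598 nm) in wells containing 15 nM Sfp, 5 uM rhodamine-CoA and 12.5 uM BHQ-2-YbbR at pH 7.6 with 10 mM MgCl2.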
Each line names hits and unclear results; the compound was inactive in the other large screens. Rows were chosen to be rich in hits. Some 12% of all compounds tested hit in one or more screens of this group. The call rests on the fitted dose curve; in most records, active means well fitted curve in the direction sought with a large enough effect; inconclusive means small, poorly fitted or top-dose-only effect, or another doubt; inactive means no such curve, though single readings can be large; an effect the other way counts as inactive or inconclusive.

CC(C)(C)NS(=O)(=O)c1ccc(NC(=O)C(Sc2ccccc2)c2ccccc2)cc1 (configuration not stated)	none
O=C(/C=C/c1ccco1)Nc1ccccc1N1CCCC1	G9a block 45µM, BAZ2B block inconclusive, JMJD2A Tudor inconclusive, Sfp inh inconclusive
Cc1[nH]c2ccccc2c1/C=N/NC(=O)CNC(=O)Cc1ccccc1	G9a block 70.8µM, BAZ2B block inconclusive
CC(=O)Nc1ccc(S(=O)(=O)Nc2nnc(C(C)C)s2)cc1	G9a block 25.1µM, BAZ2B block inconclusive
CCOC(=O)Cc1csc(SCC(=O)N2CCN(c3ccc(OC)cc3)CC2)n1	G9a block inconclusive, BAZ2B block inconclusive
CS(=O)(=O)C1=NSC2=NC(=O)/C(=C\c3ccc(OS(=O)(=O)c4ccccc4)cc3)C(=N)N21	BAZ2B block 50µM, JMJD2A Tudor inconclusive (no result: G9a block)
COc1ccc(N(CC(=O)N2CCC(C)CC2)S(=O)(=O)c2c(C)nn(C)c2C)cc1	none
CCOc1cccc2cc(C(=O)NCc3ccccc3)c(=N)oc12	none
NC(=S)Nc1ncc(CCN2CCOCC2)c(-c2ccc(F)cc2)n1	none (no result: G9a block)
CC1CCC/C(=N\NS(=O)(=O)c2ccccc2)C1 (configuration not stated)	G9a block 32µM
COc1ccccc1C(=O)N/N=C(\C)CC(=O)Nc1ccccc1NC(C)=O	BAZ2B block inconclusive
CCCc1nnc(SCC(=O)N2CCCC2)n1Cc1ccco1	none
Cc1ccc(-c2nc3cnccn3c2Nc2ccc3c(c2)OCO3)o1	G9a block 32µM, BAZ2B block 50µM, JMJD2A Tudor inconclusive, Sfp inh 35µM
O=[N+]([O-])c1ccccc1/C=N\Nc1nccs1	none
COc1ccc(C(=O)Oc2ccc(C(=S)N3CCOCC3)cc2)cc1	HP1b binding inh inconclusive, JMJD2A Tudor inconclusive, Sfp inh 22µM (no result: G9a block)
O=C1OCC(c2ccccc2)=C1c1ccccc1	none
Cc1cnc(C)c(N2CCC(C(=O)NCc3cccs3)CC2)n1	none
CS(=O)(=O)N(CC(=O)N1CCN(c2ccccc2)CC1)c1cc(C(F)(F)F)ccc1Cl	none
O=C(O)c1cc(O)c2c(c1)[C@H]([C@H]1c3cc(C(=O)O)cc(O)c3C(=O)c3c(O[C@@H]4O[C@H](CO)[C@@H](O)[C@H](O)[C@H]4O)cccc31)c1cccc(OC3O[C@H](CO)[C@@H](O)[C@H](O)[C@H]3O)c1C2=O (some centres not stated)	HP1b binding inh inconclusive, G9a block 1.3µM, BAZ2B block 0.79µM, JMJD2A Tudor 0.32µM (no result: Sfp inh)
COc1ccc(OC)c(-c2nnc3n2N=C(c2ccccc2OC)CS3)c1	JMJD2A Tudor 79µM, Sfp inh inconclusive (no result: HP1b binding inh, G9a block, BAZ2B block)
O=C1c2ccccc2C(=O)N1CN(C(=O)COc1ccccc1)c1ccccc1	none
Cc1ccc(-n2c(SCC(=O)Nc3ccc(N4CCOCC4)cc3)nc3ccccc3c2=O)cc1	Sfp inh inconclusive
CCOc1ccc(CN2CCC(C(=O)N3CCN(c4ccccc4F)CC3)CC2)cc1OC	HP1b binding inh inconclusive, G9a block 8.9µM, BAZ2B block inconclusive, JMJD2A Tudor 7.1µM
Cc1ccc(/C=C(\NC(=O)c2ccc(C)cc2)c2nc(=S)[nH][nH]2)cc1	JMJD2A Tudor inconclusive
COc1cccc(CN2CCN(Cc3ccccc3C(F)(F)F)CC2)c1	HP1b binding inh 20µM, G9a block 4.5µM, BAZ2B block 25µM, JMJD2A Tudor 28µM, Sfp inh 56µM
NS(=O)(=O)c1cnccc1Nc1cccc(F)c1	none (no result: G9a block, BAZ2B block, Sfp inh)
O=S(=O)(c1ccc(Cl)cc1)c1nc(-c2cccc(Br)c2)oc1NCc1ccccc1	none (no result: Sfp inh)
COc1cc(/C=N/NC(=O)/C(=C\c2ccc([N+](=O)[O-])cc2)NC(=O)c2ccccc2)cc(OC)c1O	G9a block 44.7µM, JMJD2A Tudor inconclusive
Nc1ccccc1SSc1ccccc1N	HP1b binding inh inconclusive, G9a block 1.58µM, BAZ2B block 44.7µM, JMJD2A Tudor 31.6µM, Sfp inh 3.55µM
CCc1n(CC(O)COCc2ccccc2)c2ccccc2[n+]1C (configuration not stated)	G9a block 45µM, BAZ2B block inconclusive, JMJD2A Tudor inconclusive
CN(C)S(=O)(=O)c1ccc(C(=O)OCC(=O)NCc2ccco2)cc1	G9a block 50µM, BAZ2B block 50µM
C=CCOc1cccc(C2C(C(=O)c3ccc(C)o3)=C(O)C(=O)N2CCN(C)C)c1 (configuration not stated)	G9a block 44.7µM, JMJD2A Tudor inconclusive
COc1ccc(NC(C)C(=O)Nc2cc(C(F)(F)F)ccc2N2CCOCC2)c(OC)c1 (configuration not stated)	HP1b binding inh inconclusive, G9a block inconclusive, BAZ2B block 32µM, JMJD2A Tudor 45µM
Cc1ccc(/C=C(/NC(=O)c2ccccc2)C(=O)NCCc2c[nH]c3ccccc23)o1	G9a block 45µM, BAZ2B block inconclusive
Cc1cc(C)n2c(SC/C(O)=C(\C#N)c3nc4ccccc4[nH]3)nnc2n1	BAZ2B block inconclusive, JMJD2A Tudor inconclusive, Sfp inh inconclusive
CC(=O)Nc1cccc(Cl)c1C(=O)O	none
Cc1cccc(-n2c(-c3csc(C(C)C)c3)n[nH]c2=S)c1	G9a block inconclusive, JMJD2A Tudor inconclusive
CC(C)(C)CC(=O)Nc1cc(S(=O)(=O)N2CCOCC2)ccc1N1CCCC1	G9a block inconclusive, Sfp inh inconclusive
Cc1cc(N2CCN(C)CC2)ccc1NC(=O)c1cccc(S(=O)(=O)N2CCc3ccccc3C2)c1	HP1b binding inh inconclusive, G9a block 28µM, BAZ2B block inconclusive
COC(=O)c1cc(NC(=O)c2ccoc2C)cc(C(=O)OC)c1	none
COc1ccc(/C(C)=N/NC(=O)c2nnn(-c3nonc3N)c2CN(C)c2ccccc2)cc1	none
CCCCN(CC(=O)NC1CCCC1)C(=O)C(=O)Nc1ccc2c(c1)OCCO2	JMJD2A Tudor 79µM
Fc1ccc(-n2c(-c3ccc4c(c3)OCO4)n[nH]c2=S)cc1Cl	G9a block 1.41µM
COc1cc2c(cc1OC)CN(C(=O)CCOc1ccccc1)CC2	none
CC(C)c1ccc(NC2CCCN(C(=O)c3ccnc(Cl)c3)C2)cc1 (configuration not stated)	G9a block 25µM, BAZ2B block inconclusive
CC1(C)CC(=O)C2=C(C1)OC(N)=C(C#N)C21C(=O)N(Cc2ccccc2Cl)c2ccccc21 (configuration not stated)	none
COc1cccc(N=C2NC(=O)/C(=C/c3cc([N+](=O)[O-])ccc3O)S2)c1	HP1b binding inh inconclusive, G9a block inconclusive, BAZ2B block 56.2µM, JMJD2A Tudor inconclusive
Cc1ccc(S(=O)(=O)CCC(=O)NCc2ccccc2F)cc1	none (no result: Sfp inh)
Clc1ccccc1Cn1nnc2c(N3CCOCC3)nc(C3CC3)nc21	none
Nc1nc2nc(-c3ccc(F)cc3)cc(C(F)(F)F)n2n1	none
